Data as given in the supplement of paper PMC10720658.
± gives the standard deviation of the averaged measurements.

Test system: AEK1 (Tb927.3.2440)
Test: percent reduction in TR-FRET probe signal relative to DMSO control; higher = stronger displacement of ATP-site probe (binding)
Settings: 1 µM; incubation time 1 h

Structure (SMILES) | percent reduction in TR-FRET probe signal [%]
Cc1cc(NC(=O)c2cccc(NC(=O)/C=C/CN(C)C)c2)ccc1Nc1nccc(-c2cccnc2)n1 | -7.17 ± 15
Cc1cnc(Nc2ccc(F)cc2Cl)nc1-c1c[nH]c(C(=O)N[C@H](CO)c2cccc(Cl)c2)c1 | 9.02 ± 15
Nc1nc(NCCNc2ncc(-n3ccnc3)c(-c3ccc(Cl)cc3Cl)n2)ccc1[N+](=O)[O-] | 4.72 ± 12
N#C/C(=C(/N)Sc1ccc(N)cc1)c1ccccc1C(F)(F)F | 2.78 ± 13
O=C(c1cccc(Cl)c1F)N1CCN(Cc2cccc(Nc3nccs3)n2)CC1 | 6.09 ± 13
O=C(Nc1ccc(-c2ccnc(Nc3ccc(N4CCOCC4)cc3)n2)cc1)[C@@H]1CCCN1 | 6.52 ± 10
O=C(Nc1cc(C(F)(F)F)cc(C(F)(F)F)c1)c1cc(Cl)ccc1O | 8.68 ± 3.7
O=C(O)CCC(=O)Nc1ccc(Br)cn1 [Bikinin] | -3.76 ± 0.8
CC(C)N(CCC(=O)c1ccc2ccccc2c1)Cc1ccccc1.Cl | 1.95 ± 3.1
CCc1nc(-c2cccc(C)c2)c(-c2ccnc(NC(=O)c3ccccc3)c2)s1 | -2.96 ± 11
O=c1ccc2ccc(O)c(O)c2o1 [Daphnetin] | -1.13 ± 8.9
CN(C)C/C=C/C(=O)Nc1cc2c(Nc3ccc(F)c(Cl)c3)ncnc2cc1O[C@H]1CCOC1 [Afatinib (BIBW2992)] | 15.6 ± 31
CN1CCN(S(=O)(=O)c2ccc(-c3cnc(N)c(C(=O)Nc4cccnc4)n3)cc2)CC1 | -4.29 ± 6.5
Oc1ccc2ccccc2c1SSc1c(O)ccc2ccccc12 | -9.34 ± 9
Cc1c[nH]c2nc(Nc3ccc(N4CCN(C)CC4)c(F)c3)nc(-c3cccc(CC#N)c3)c12 | 56.3 ± 2
COc1ccc(-c2ccc3c(N4CCOC[C@@H]4C)nc(N4CCOC[C@@H]4C)nc3n2)cc1CO | -7.43 ± 5.2
CCS(=O)(=O)c1cccc(-c2cc(C(=O)NC3CCN(C)CC3)c(C)c3[nH]c4ncc(C)cc4c23)c1 | 79.9 ± 8.1

Structure (SMILES) | percent reduction in TR-FRET probe signal [%]
CNC(=O)Nc1ccc(-c2nc(N3CC4CCC(C3)O4)c3cnn(C4CCC5(CC4)OCCO5)c3n2)cc1 | -1.55 ± 9.3
CS(=O)(=O)O.O=C(Nc1cccc(Cl)c1)Nc1ncc(CCNc2ncnc3ccsc23)s1 [SNS-314 Mesylate] | 0.813 ± 5
Cc1cc(N2CCOCC2)cc2[nH]c(-c3c(NC[C@@H](O)c4cccc(Cl)c4)cc[nH]c3=O)nc12 | 21.7 ± 13
Cc1cc(Nc2ncc(Cl)c(Nc3ccccc3S(=O)(=O)C(C)C)n2)c(OC(C)C)cc1C1CCNCC1 | -7.62 ± 8.9
CN1CC[C@@H](c2c(O)cc(O)c3c(=O)cc(-c4ccccc4Cl)oc23)[C@@H]1CO.Cl | 4 ± 2.6
Oc1ccc(-c2nc(-c3ccc(F)cc3)c(-c3ccncc3)[nH]2)cc1 | -5.77 ± 4
C=CC(=O)Nc1cccc(Oc2nc(Nc3ccc(N4CCN(C)CC4)cc3)nc3ccsc23)c1 | -10.3 ± 4.1
CC(C)(C)c1nc(-c2cccc(NS(=O)(=O)c3c(F)cccc3F)c2F)c(-c2ccnc(N)n2)s1 | 6.2 ± 7.3
Cc1ccccc1-n1c(Cn2nc(-c3cccc(O)c3)c3c(N)ncnc32)nc2cccc(C)c2c1=O | 1.94 ± 11
Cn1cc(C=C2C(=O)Nc3cccnc32)c2ccccc21 | -3.06 ± 6
CNC(=O)c1cc(Oc2ccc(NC(=O)Nc3ccc(Cl)c(C(F)(F)F)c3)cc2)ccn1 [Sorafenib] | 17.5 ± 6.7
S=C(NCc1ccc2c(c1)OCO2)N1CCN(c2ncnc3c2oc2ccccc23)CC1 [Amuvatinib (MP-470)] | 3.8 ± 9.9
CCN(C)S(=O)(=O)Nc1ccc(F)c(C(=O)c2c[nH]c3ncc(-c4cnc(C5CC5)nc4)cc23)c1F | -1.7 ± 4
CO[C@H]1C[C@@H]2CC[C@@H](C)[C@@](O)(O2)C(=O)C(=O)N2CCCC[C@H]2C(=O)O[C@H]([C@H](C)C[C@@H]2CC[C@@H](O)[C@H](OC)C2)CC(=O)[C@H](C)/C=C(\C)[C@@H](O)[C@@H](OC)C(=O)[C@H](C)C[C@H](C)/C=C/C=C/C=C/1C [Rapamycin (Sirolimus)] | -8.37 ± 4.2
Cc1c(NC(=O)OC[C@@H]2COCCN2)cn2ncnc(Nc3ccc4c(cnn4Cc4cccc(F)c4)c3)c12 | -10.7 ± 4.8
CN(C[C@@H]1COCCO1)S(=O)(=O)Nc1ccc2ccc3ncc(-c4cnn(C)c4)cc3c(=O)c2c1 | 7.88 ± 10
